Experimental data from PubChem BioAssay.
Unmarked numbers belong to inactive results.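 The calls were made as follows: active = inhibition at or above 50% relative to wild type and mutant plate controls; inactive = inhibition below 50%.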

Test: loss of swimming-algae plug formation – whole organism, Chlamydomonas reinhardtii, WT vs cilia-less mutant, absorbance, 96-well, primary screen (AID 463189);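 also: 0% = wild type cc124 cells in DMSO and 100% = ciliumless bld1 mutant cells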
Conditions: Chlamydomonas reinhardtii gravitaxis, OD600 absorbance, 2 days; at 10 µM; hits give high values
Work on `Cc1ccc(C(=O)Nc2ccc(S(=O)(=O)O)c3cc(S(=O)(=O)O)cc(S(=O)(=O)O)c23)cc1NC(=O)c1cccc(NC(=O)Nc2cccc(C(=O)Nc3cc(C(=O)Nc4ccc(S(=O)(=O)O)c5cc(S(=O)(=O)O)cc(S(=O)(=O)O)c45)ccc3C)c2)c1` yielded an inhibition of -3.04%.
Work on `Cn1c(=O)[nH]c2ncn(C)c2c1=O` yielded an inhibition of -7.51%.
In the case of `Nc1ccn([C@H]2CC[C@@H](CO)O2)c(=O)n1`, the inhibition is reported as -7.35%.
Work on `CN1CCc2cc(O)c(O)cc2C(c2ccccc2)C1` (stereo not given) yielded an inhibition of 2.5%.
With `CN(C)CCCO[C@@H]1[C@H]2OC(C)(C)O[C@H]2O[C@@H]1C(O)CO` (stereo not given in full) the inhibition was 0.355%.
`O=C1NCC2(CCN(CCc3ccccc3)CC2)O1` gave an inhibition of -9.32%.
Work on `O=C(O)c1cc([N+](=O)[O-])ccc1NCCCc1ccccc1` yielded an inhibition of 9.38%.
With `O=C1O/C(=C/Br)CCC1c1cccc2ccccc12` (stereo not given) the inhibition was -0.58%.
Work on `O=c1onc2cnc3ccccc3n12` yielded an inhibition of 3.46%.
`COc1cc(CC(=O)O)ccc1O` showed an inhibition of -2.57%.
`Cn1c(=O)c2c(ncn2C)n(C)c1=O` gave an inhibition of 1.74%.
With `O=C(/C=C/c1ccc(O)cc1)c1ccc(O)cc1O` the inhibition was 2.79%.
`O=C(OCCN1CCOCC1)C1(c2ccccc2)CCCCC1` gave an inhibition of 2.35%.
With `CC1CN(S(=O)(=O)c2cccc3cnccc23)CCN1` (stereo not given) the inhibition was 5.73%.
With `NC/C=C\C(=O)O` the inhibition was 3.63%.
`COc1ccc2c(c1)c(CC(=O)O)c(C)n2Cc1ccc(F)cc1` showed an inhibition of 4.4%.
`NC1C=CC=C(C(=O)O)C1` (stereo not given) gave an inhibition of -4.63%.
Compound `NC(Cc1ccc(Cl)cc1)C(=O)O` (stereo not given) has an inhibition of -1.92%.
With `CC(C)COC(=O)OCN1C(=O)CN(CCN2CC(=O)N(COC(=O)OCC(C)C)C(=O)C2)CC1=O` the inhibition was 5.88%.
For `CC1(C)NC(=O)N(c2ccc([N+](=O)[O-])c(C(F)(F)F)c2)C1=O`, the inhibition was 0.277%.
Compound `CCC(CO)Nc1nc(NCc2ccccc2)c2ncn(C(C)C)c2n1` (stereo not given) has an inhibition of -6.72%.
For `NCCCCCC(=O)O`, the inhibition was 3.27%.
For `N[C@@H](CS(=O)O)C(=O)O`, the inhibition was 7.29%.
In the case of `NC(=S)NCCCC(N)C(=O)O` (stereo not given), the inhibition is reported as 0.102%.
`N#C/C(=C\c1ccc(O)c(O)c1)C(=O)c1ccc(O)c(O)c1` gave an inhibition of 2.24%.
For `Cc1ccc(S(=O)(=O)N[C@@H](Cc2ccccc2)C(=O)CCl)cc1`, the inhibition was -2.77%.
With `NC(N)=NC(=O)c1nc(Cl)c(N2CCCCCC2)nc1N` the inhibition was -1.07%.
`Nn1nnc2ccccc21` gave an inhibition of 1.8%.
Work on `CO/N=C(\C(=O)N[C@@H]1C(=O)N2C(C(=O)O)=C(COC(C)=O)CS[C@H]12)c1csc(N)n1` (stereo in doubt) yielded an inhibition of 6.36%.
With `OCC1NCC(O)C(O)C1O` (stereo not given) the inhibition was -0.461%.
Compound `O=C(O)CCC(NC(=O)c1ccccc1C(=O)O)C(=O)O` (stereo not given) has an inhibition of 1.62%.
`CCCCOc1cc(CC2CNC(=O)N2)ccc1OC` (stereo not given) gave an inhibition of 2.83%.
Compound `CC(C)NC[C@@H](O)c1ccc(O)c(O)c1` has an inhibition of 3.12%.
`C[C@H]1O[C@@H](n2cc(F)c(=O)[nH]c2=O)[C@H](O)[C@@H]1O` gave an inhibition of 2.48%.
Compound `O=C(CCCN1CCC(O)(c2cccc(C(F)(F)F)c2)CC1)c1ccc(F)cc1` has an inhibition of 40.6%.
`C[N+]1(CCCCC[N+]2(C)CCCC2)CCCC1` showed an inhibition of -4.7%.
With `CN(C)CCN(Cc1cccs1)c1ccccn1` the inhibition was 2.59%.
Compound `O=C(c1cc(O)c(O)c([N+](=O)[O-])c1)c1ccccc1F` has an inhibition of -0.57%.
Work on `CC(N)C1CCC(C(=O)Nc2ccncc2)CC1` (stereo not given) yielded an inhibition of 3.82%.
With `COc1ccc(-c2ccc(N)[n+](CCCC(=O)O)n2)cc1` the inhibition was 7.29%.
